Measured values from PubChem BioAssay AID2685 (National Center for Advancing Translational Sciences (NCATS), 2010).
The whole screen tested about 320,000 compounds, of which about 2,100 (0.66%) were called active. About 53% were inconclusive and are not listed. Calls come from the whole dose curve; as a rule, active = well fitted inhibition curve with a large enough effect in the signal ratio, with a control signal flat (not every such curve was filed as active); inconclusive = small, poorly fitted or top-dose-only effect, or effect the other way, or a change in a side signal; inactive = flat fitted curve, though single readings scatter; the % refers to the signal ratio. Shown is part of a subset that was picked to be rich in actives.

test: qHTS Assay for Lipid Storage Modulators in Drosophila S3 Cells; conditions: BODIPY lipid droplet fluorescence, 18-24 h, cells fed with added oleic acid; cell number change: measured here: cell count max response; series mostly up to 46.1 µM; lipid storage change, negative = inhibition: at the top concentration;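 for cell number change: cells counted by Cell Tracker Red CMTPX staining in the red channel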; for lipid storage change, negative = inhibition: % is set by controls: 0 for no effect and ±100 for the full control effect
Procedure, shortened: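 Drosophila S3 cells got compounds at several concentrations plus oleic acid (400 uM solution). Laser-scanning cytometry with 488 nm excitation read lipid droplets at 500-530 nm and cells at 575-640 nm. Percent activity was relative to 20 uM Triacsin C.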
Potency is the fitted concentration of half-maximal effect.

| Structure (SMILES) | outcome | cell number change [%] | lipid storage change, negative = inhibition | Potency |
| --- | --- | --- | --- | --- |
| O=C(Nc1ccccc1N1CCOCC1)c1ccc([N+](=O)[O-])o1 | inactive | -0.54 | – | – |
| O=C1NC(N2CCOCC2)=N/C1=C/c1ccc2c(c1)OCO2 | – | – | 5.19% (inactive) | – |
| CCN1C(=O)[C@H]2[C@@H](c3ccc(SC4CCCCC4)cc3)N[C@@](CC(C)C)(C(=O)OC)[C@H]2C1=O | – | – | – | 8.2 µM (active) |
| O=C(Cc1ccccc1)c1ccc2c(c1)OCCO2 | – | 9.53 | 2.3% (inactive) | – |
| COc1ccc(-c2noc(CCC(=O)NCc3cccnc3)n2)cc1OC | – | -15.7 | 27.8% (inactive) | – |
| Cc1c(NC(=O)CSCc2c(F)cccc2Cl)c(=O)n(-c2ccccc2)n1C | – | 19 | 5.12% (inactive) | – |
| O=C(CN1C(=O)CCS(=O)(=O)c2ccccc21)NCc1ccc2c(c1)OCO2 | – | -18.6 | 14.7% (inactive) | – |
| Cc1ccc(C(=O)C2CCN(S(=O)(=O)c3ccccc3C(=O)O)CC2)cc1 | – | 25.8 | -9.15% (inactive) | – |
| CC(=O)N1CCCc2cc(S(=O)(=O)NC(C(=O)NC3CCCCC3)C(C)C)ccc21 (centres undefined) | – | 13.4 | -0.23% (inactive) | – |
| COc1ccc(/C=N/Nc2nc(-c3cccnc3)nc3ccccc23)cc1OC | – | -0.944 | -5.18% (inactive) | – |
| NS(=O)(=O)c1ccc(CNC(=O)c2cc(=O)c3cc(Cl)ccc3o2)cc1 | – | -18 | -0.959% (inactive) | – |
| COC(=O)C1CSc2[nH]c(=O)sc2C1c1ccc(OC)c(OC)c1 (centres undefined) | – | -7 | -1.45% (inactive) | – |
| CC(C)(CNC(=O)c1cc([N+](=O)[O-])ccc1N1CCC(Cc2ccccc2)CC1)N1CCOCC1 | – | 7.52 | – | 20.6 µM (active) |
| CNC(=O)Nc1cccc(C(F)(F)F)c1 | – | 3.39 | 10.6% (inactive) | – |
| COc1cc(C)c(Cl)cc1S(=O)(=O)NCc1ccncc1 | inactive | -7.29 | – | – |
| Cc1ccc(OCC(=O)N2CCN(C(=O)Cc3ccccc3)CC2)cc1 | – | 24.1 | 9.56% (inactive) | – |
| Cc1cc(C)c(S(=O)(=O)N2CCN(C(=O)c3c(C)noc3C)CC2)c(C)c1 | – | -0.389 | 23.1% (inactive) | – |
| O=c1oc(-c2cccc([N+](=O)[O-])c2)nc2ccccc12 | – | 0.88 | 12% (inactive) | – |
| Cc1ccc(Cc2cnc(NC(=O)C3CCCO3)s2)cc1 (centres undefined) | – | 15.9 | – | 2.06 µM (active) |
| COc1cc2c(cc1OC)C(COc1ccc(F)cc1)N(C(C)=O)CC2 (centres undefined) | – | -4.23 | -27.7% (inactive) | – |
| O=C(COC(=O)Cc1n[nH]c(=O)c2ccccc12)Nc1ccc(Cl)cc1F | inactive | -2.17 | – | – |
| O=C(NCCc1ccccc1)C(=O)c1c(-c2ccccc2)cc2ccccn12 | – | -0.29 | -8.26% (inactive) | – |
| Cc1ccc(S(=O)(=O)CCC(=O)Nc2nc(C(C)(C)C)cs2)cc1 | – | -1.15 | – | 23.1 µM (active) |
| CCCCN1C(=O)/C(=C/C=C2/CC(C)(C)CN2C)SC1=S | – | 0.528 | – | 9.2 µM (active) |

| Structure (SMILES) | outcome | cell number change [%] | lipid storage change, negative = inhibition | Potency |
| --- | --- | --- | --- | --- |
| Cc1cc(C)cc(N2CC(C)(C)C2=O)c1 | – | – | -16.4% (inactive) | – |
| CN(Cc1ccccc1)S(=O)(=O)c1cccs1 | – | 5.69 | -3.38% (inactive) | – |
| Cc1ccc2nc(NC(=O)CSc3nnc(C)c(=O)n3N)sc2c1 | – | 0.333 | -29.4% (inactive) | – |
| CCOC(=O)CC(NC(=O)c1cc2ccccc2oc1=O)c1cccc([N+](=O)[O-])c1 (centres undefined) | – | 11.6 | 11.5% (inactive) | – |
| CC(=O)c1ccc(S(=O)(=O)NC2CCSc3ccccc32)cc1 (centres undefined) | – | 11.1 | 34% (inactive) | – |
| O=C(NCCc1ccc(F)cc1)Nc1ccc([N+](=O)[O-])cc1 | – | 18.2 | – | 13 µM (active) |
| COC(=O)c1ccc(/C=C/C(=O)O)cc1 | – | 2.73 | 3.31% (inactive) | – |
| CCO[C@@H]1OC(C(=O)N2CCCCCCC2)=C[C@H](C2CCCCC2)[C@H]1CCCO | inactive | -14.4 | – | – |
| COc1ccc(OC)c(Nc2nc3nonc3nc2N2CCCC(C)C2)c1 (centres undefined) | – | 7.7 | 10.9% (inactive) | – |
| CC(C)CNC(=O)C1CC(=O)OC12CCCCC2 (centres undefined) | inactive | – | – | – |
| CCC(CC)C(=O)NCCc1ccc(F)cc1 | – | 0.621 | – | 25.9 µM (active) |
| CCC(C(=O)NCc1ccco1)N(C(=O)CNS(=O)(=O)c1ccc(C)cc1)c1ccccc1OC (centres undefined) | – | -11.8 | 6.8% (inactive) | – |
| Cc1ccc(C2=NOC(=O)/C2=C\C=C\c2ccccc2)cc1 | – | -25.2 | – | 4.61 µM (active) |
| COCc1c(C(=O)N/N=C/c2cccc3ccccc23)nnn1-c1nonc1N | inactive | 13.5 | – | – |
| FC(F)(F)c1ccccc1-n1c(CN2CCCCC2)n[nH]c1=S | – | -9.97 | -4.58% (inactive) | – |
| CC(OC(=O)Cc1ccc(Br)cc1)C(=O)NC1CCCCC1C (centres undefined) | – | 5.28 | -22.8% (inactive) | – |
| CN(C(=O)C1CCOC1)c1nnc(-c2ccncc2)s1 (centres undefined) | inactive | – | – | – |
| CCC(=O)Nc1cc(=O)[nH]c2ncnn12 | inactive | -14.7 | – | – |
| O=C(Nc1cc2c(cc1Br)OCCO2)c1cccnc1 | – | -16.4 | 29.5% (inactive) | – |
| O=C(CCN1C(=O)/C(=C/c2ccccc2)SC1=S)N[C@@H](CO)Cc1ccccc1 | inactive | -19.2 | – | – |
| CCOC(=O)C1=C(C)NC(C)=C(C(=O)OCC)C1C | – | 8.56 | 15.9% (inactive) | – |
| CCOc1ccc(CCNC(=O)c2cc(C)on2)cc1OCC | – | 4.47 | 14.1% (inactive) | – |
| COC(=O)C1=NN(C(C)(C)CC(C)=O)C2C(=O)N(C3CCCCC3)C(=O)C12 (centres undefined) | – | -0.806 | -1.51% (inactive) | – |
